The source of these data is PubChem BioAssay (NCI).

About 83,000 compounds went through this panel and 20% of them were active in at least one assay; those are over-represented in the sample as a whole.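 Compound tested at a single concentration for 48 hours in 96-well plates; a percent growth value below 10 was scored as active.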 A number with no mark means an inactive call.

This assay relates to HCT-15 colon. The assay can be described thus: NCI-60 one-dose screen, 48 h (100 = growth as untreated, 0 = no growth, -100 = all killed). To be noted: 10 µM unless noted.
As for `CCC(/C=C\C(C)=O)CC`, the growth was 101%.
In the case of `CCOC(=O)CO`, the growth is 115%.
The value for `Cc1cc(=O)n(Nc2ccccc2)c(O)c1C#N` was 112%; that for `CN(C)c1ccc(O)c2c1CC1CC3C(N(C)C)C(=O)C(C(N)=O)=C(O)C3(O)C(=O)C1=C2O` (configuration not stated) was 25.4%; that for `COc1ccc2c(Cl)cc(NC(=O)Nc3c(C)cccc3C)nc2c1` was 95.7%.
The result for `CC(=O)c1cccs1` reads 99.5%; that for `O=Cc1ccc(F)cc1`, 93.4%.
As to `O=C(O)c1ccc([N+](=O)[O-])cc1S(=O)(=O)O`, the growth was 106%.
The result for `C=CCC(OC(C)=O)c1ccc(C(C)C)cc1` (configuration not stated) reads 107%; that for `CCOc1ccc(C(=O)NCC(C)C)cc1`, 103%; that for `Cc1ccc(NC(=O)c2ccccc2Cl)cc1`, 95.3%.
The value for `Cc1cc(NC(=O)c2ccccc2)c(Cl)cc1N` was 100%.
Turning to `CCCCNC(=O)c1ccc(OCC)cc1`, the growth is 105%.
On to `CC(=O)c1cccc(N(C)S(=O)(=O)c2ccc(C)cc2)c1`, for which the growth was 57.2%.
As for `CC(=O)c1cc(O)ccc1O`, the growth was 107%.
The result for `Cc1nc(O)cc(=O)[nH]1` reads 119%.
The result for `CCOc1ccccc1NC(=O)CCl` reads 85.9%; that for `Cc1ccc(S(=O)(=O)CCCl)cc1`, 90.9%.
The value for `CC(CCC#N)(CCC#N)C(=O)c1ccccc1` was 100%; that for `Cc1cc(CO)c(O)c(CO)c1` was 102%; that for `O=Cc1ccc(Cl)c(Cl)c1` was 110%.
With `CCN(C(C)=O)c1ccc([N+](=O)[O-])cc1`, the growth was 109%.
The value for `Nc1cccc2cccc(O)c12` was 83%; that for `Cc1cccc2ccccc12` was 92.9%.
The result for `NC(=O)OCCO` reads 108%.
The value for `CCOC(=O)C(CCC#N)(CCC#N)C(=O)OCC` was 98.7%; that for `N#CCCN1C(=O)CCC1C(=O)O` (configuration not stated) was 97.8%.
On to `COC(=O)c1cccc([N+](=O)[O-])c1`, for which the growth is 105%.
The value for `O=C(CC(CC(=O)c1ccccc1)c1ccccn1)c1ccccc1` was 106%; that for `CC(=O)c1cccc(NS(=O)(=O)c2ccc(C)cc2)c1` was 43.2%; that for `C=COC(=O)C(C)(C)C` was 102%.
The result for `CSc1nc2[nH]ncc2c(=O)[nH]1` reads 99.7%.
The value for `CC(=O)c1ccc(C)cc1` was 113%; that for `O=c1[nH]c(=O)c2cc(Cl)cc(Cl)c2[nH]1` was 107%; that for `O=[N+]([O-])c1c(Cl)ncnc1Cl` was 100%.
For the compound `O=C1NCC2CCCC1C2` (configuration not stated), the growth was 104%.
The result for `OC(CBr)CCBr` (configuration not stated) reads 97.8%.
